From PubChem BioAssay (EPA / NIEHS)
Results filed as inconclusive are left out. Calls of active or inactive are those of the source. The calls were made as follows, unless noted: active = hit-call score of the fitted dose curve at least 0.9, where 1 is the maximum; inactive = score below 0.9.

Columns and labels:
[1] = ATG_CRE_CIS: Attagene CIS-FACTORIAL HepG2 Assay for human cAMP Responsive Element (CRE) binding protein 3 (AID 2282926); settings: HepG2 CRE cis-reporter, Attagene multiplexed mRNA; actives raise or lower the signal
How it was run: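 Liver-derived HepG2, transfected with a CRE-containing reporter panel, exposed 24 h; transcript levels sized and quantified by capillary electrophoresis of labelled amplicons; signal changes either way referenced to vehicle.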

[2] = ATG_DR4_LXR_CIS: Attagene CIS-FACTORIAL HepG2 Assay for human Liver X Receptor (LXR), DR4 submotif (AID 2282929); settings: HepG2 Attagene DR4 cis-reporter, mRNA transcription; actives raise or lower the signal
How it was run: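 Total RNA from 24 h-treated, MRTU-transfected HepG2 cells underwent reverse transcription, PCR, fluorescent primer extension and restriction digestion before capillary electrophoresis. Both increases and decreases in reporter signal were fitted against DMSO.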

[3] = ATG_AP_1_CIS: Attagene CIS-FACTORIAL HepG2 Assay for human Activator Protein 1 (AP-1) (AID 2282931); settings: HepG2 Attagene cis-factorial AP-1 reporter mRNA; actives raise or lower the signal
How it was run: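 HepG2, transient cis-reporter transfection; 24 h; readout RT-PCR/CE fluorescence; DMSO baseline, gain and loss fitted.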

[4] = target: Hypoxia-inducible factor 1-alpha (Homo sapiens) (UniProt Q16665); experiment: ATG_HIF1a_CIS: Attagene CIS-FACTORIAL HepG2 Assay for human Hypoxia Inducible Factor 1 (HIF1A) (AID 2282951); settings: HepG2 Attagene cis-factorial HIF1a reporter transcription; actives raise or lower the signal
How it was run: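 After 24 h chemical exposure of reporter-transfected HepG2 cells, reporter cDNA was PCR-amplified, labelled by 6-FAM primer extension (2 min 95 C, 20 s 68 C, 10 min 72 C), HpaI-cut (2 h, 37 C) and analysed by CE.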

[5] = target: Heat shock factor protein 1 (Homo sapiens) (UniProt Q00613); experiment: ATG_HSE_CIS: Attagene CIS-FACTORIAL HepG2 Assay for human Heat Shock Transcription Factor 1 (HSE) (AID 2282953); settings: HepG2 HSE cis-reporter, Attagene RNA transcription; actives raise or lower the signal
How it was run: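 HepG2 cells transfected with cis-promoter reporter units sensing endogenous transcription factor activity; reporter mRNA quantified 24 h post-dose by RT-PCR and capillary electrophoresis of 6-FAM-labelled products. Bidirectional fitting against DMSO.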

[6] = target: Paired box protein Pax-6 (Homo sapiens) (UniProt P26367); experiment: ATG_Pax6_CIS: Attagene CIS-FACTORIAL HepG2 Assay for human Paired Box 6 (PAX6) (AID 2282956); settings: HepG2 CIS-FACTORIAL PAX6 reporter transcription, RNA readout; actives raise or lower the signal
How it was run: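 Values derive from bidirectional curve fitting of reporter mRNA signal relative to DMSO. HepG2 cells bearing transfected cis-regulated MRTUs were exposed for 24 h; transcripts were read by RT-PCR and capillary electrophoresis.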

[7] = target: Signal transducer and activator of transcription 3 (Homo sapiens) (UniProt P40763); experiment: ATG_STAT3_CIS: Attagene CIS-FACTORIAL HepG2 Assay for human Signal Transducer and Activator of Transcription 3 (STAT3) (AID 2282963); settings: HepG2, Attagene cis-factorial STAT3 reporter transcription; actives raise or lower the signal
How it was run: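 Readout: fluorescent reporter mRNA fragments resolved by capillary electrophoresis. Setup: HepG2 transfected with MRTUs reporting endogenous transcription-factor activity, dosed 24 h. Gain or loss of signal fitted bidirectionally against DMSO control.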

[8] = ATG_TA_CIS: Attagene CIS-FACTORIAL HepG2 Assay for human TA Basal Promoter (AID 2282964); settings: HepG2 Attagene CIS-factorial TA basal promoter reporter; actives raise or lower the signal
How it was run: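 HepG2 cells transiently transfected with multiple reporter units under cis promoter elements, reporting endogenous transcription factor activity; this endpoint tracks the TA basal promoter as background control. Reporter mRNA after 24 h dosing measured by RT-PCR/capillary electrophoresis; bidirectional fits versus DMSO.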

[9] = ATG_TCF_b_cat_CIS: Attagene CIS-FACTORIAL HepG2 Assay for human T-Cell-Factor with beta-catenin (TCF/b-cat) (AID 2282965); settings: HepG2 TCF/beta-catenin cis-reporter transcription, actives raise or lower the signal
How it was run: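 HepG2, transient MRTU transfection, cis-element-driven reporters (endogenous TFs). 24 h compound exposure. Readout: reporter mRNA by RT-PCR + 6-FAM primer extension, HpaI digest, capillary electrophoresis. Gain/loss fit vs DMSO baseline.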

[10] = ATG_TAL_CIS: Attagene CIS-FACTORIAL HepG2 Assay for human TAL Basal Promoter (AID 2282966); settings: HepG2 Attagene cis-factorial TAL promoter reporter; actives raise or lower the signal;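 also: background control endpoint measuring basal TAL promoter reporter mRNA not a specific factor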
How it was run: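 Human hepatoma HepG2 cells, transfected with promoter-regulated reporter units, were treated 24 h. Reporter transcript levels, measured through RT-PCR and capillary electrophoresis, were fitted for gain or loss relative to DMSO.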

[11] = target: X-box-binding protein 1 (Homo sapiens) (UniProt P17861); experiment: ATG_Xbp1_CIS: Attagene CIS-FACTORIAL HepG2 Assay for human X-box Binding Protein 1 (XBP1) (AID 2282972); settings: HepG2 XBP1 cis-element reporter, Attagene multiplex; actives raise or lower the signal
How it was run: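 Human hepatoma HepG2, cis-element reporter system, 24 h treatment; mRNA quantified by RT-PCR/CE fluorescence; fit relative to DMSO.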

[12] = target: Transcriptional activator Myb (Homo sapiens) (UniProt P10242); experiment: ATG_Myb_CIS: Attagene CIS-FACTORIAL HepG2 Assay for human Myeloblastosis (Myb) Proto-Oncogene Transcription Factor (AID 2282986); settings: HepG2 Attagene CIS-FACTORIAL Myb reporter transcription; actives raise or lower the signal
How it was run: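 After 24 h of compound dosing, total RNA from transfected HepG2 cells is reverse-transcribed and the reporter sequences amplified, labeled and separated by capillary electrophoresis. Values come from bidirectional fitting against DMSO.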

[13] = ATG_NFI_CIS: Attagene CIS-FACTORIAL HepG2 Assay for human Nuclear Factor I (NFI) (AID 2282989); settings: HepG2 cis-regulatory reporter, NFI response element transcription; actives raise or lower the signal
How it was run: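 Endogenous TF activity in HepG2 cells transiently transfected with cis-element-driven multiplexed reporter units, read 24 h after dosing. Reporter mRNA quantified by RT-PCR, 6-FAM labelling, HpaI digestion and capillary electrophoresis; bidirectional fit versus DMSO.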

[14] = target: Myc proto-oncogene protein (Homo sapiens) (UniProt P01106); experiment: ATG_Myc_CIS: Attagene CIS-FACTORIAL HepG2 Assay for human Myelocytomatosis (Myc) Proto-Oncogene Transcription Factor (AID 2282990); settings: HepG2, Attagene cis-reporter transcription factor activity; actives raise or lower the signal
How it was run: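 Read-out: fluorescent reporter mRNA fragments resolved by capillary electrophoresis after RT-PCR. Human HepG2 liver cells carried transfected cis-element reporter units and were dosed for 24 h. Gain or loss of signal fitted relative to DMSO baseline.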

[15] = ATG_NRF2_ARE_CIS: Attagene CIS-FACTORIAL HepG2 Assay for human Nuclear Factor Erythroid 2 Related Factor 2 (NFR2) response to Antioxidant Response Elements (ARE) (AID 2282992); settings: HepG2 Attagene ARE/NRF2 reporter, transcription factor activity; actives raise or lower the signal;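 as to AC50: reporter mRNA level measured by RT-PCR and capillary electrophoresis fluorescence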
How it was run: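 Fluorescence intensity of reporter-specific cDNA fragments, separated by capillary electrophoresis, reflects mRNA induction in transfected HepG2 cells at 24 h. Activity is fitted bidirectionally, DMSO serving as baseline.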

[16] = ATG_Oct_MLP_CIS: Attagene CIS-FACTORIAL HepG2 Assay for human Octamer-Binding Transcription Factor (Oct) (AID 2282993); settings: HepG2 Attagene cis-factorial Oct reporter, mRNA; actives raise or lower the signal
How it was run: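 HepG2 cells transiently transfected with cis-element-driven reporter transcription units (endogenous TF activity); 24 h compound exposure. Reporter mRNA quantified by RT-PCR, 6-FAM labelling, HpaI digestion and capillary electrophoresis; bidirectional fit versus DMSO baseline.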

[17] = target: Cellular tumor antigen p53 (Homo sapiens) (UniProt P04637); experiment: ATG_p53_CIS: Attagene CIS-FACTORIAL HepG2 Assay for human p53 Transcription Factor (AID 2282994); settings: HepG2 p53 cis-element reporter, Attagene mRNA; actives raise or lower the signal
How it was run: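 Transiently transfected HepG2 (multiple cis reporter transcription units); exposure 24 h; reporter RNA via RT-PCR, 6-FAM extension, 2 h HpaI digest at 37 C, CE detection; DMSO baseline.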

[18] = target: Nuclear receptor subfamily 1 group I member 2 (Homo sapiens) (UniProt O75469); experiment: ATG_PXR_TRANS: Attagene TRANS-FACTORIAL HepG2 Assay for human Pregnane X Receptor (PXR) (AID 2283008; active = hit-call score of the fitted dose curve at least 0.9, where 1 is the maximum)
How it was run: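 Transient HepG2 transfectants carrying multiplexed reporter transcription units; PXR activity read through a Gal4 chimera. 24 h exposure. RT-PCR/CE fluorescence; upward curve fit referenced to DMSO.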

[19] = ATG_XTT_Cytotoxicity: Cytotoxicity Assessment in the Attagene TRANS-FACTORIAL HepG2 Assay (AID 2283584; active = hit-call score of the fitted dose curve at least 0.9, where 1 is the maximum)
How it was run: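 24 h chemical exposure of reporter-transfected HepG2; XTT signal loss vs DMSO indicates cytotoxicity.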

[20] = ATG_Ets_CIS: Attagene CIS-FACTORIAL HepG2 Assay for human Erythroblast Transformation Specific (ETS) (AID 2282941); settings: HepG2 ETS cis-reporter transcription, actives raise or lower the signal
How it was run: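 Multiplexed reporter transcript profiling: HepG2, 24 h treatment, total RNA to cDNA, PCR, 6-FAM labelling, HpaI cut, capillary electrophoresis. Gain- or loss-of-signal fitted against DMSO.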

Measured: AC50

Chain of Nuclear receptor subfamily 1 group I member 2 (Homo sapiens) (O75469 whole entry, looked up, the tested form may be a part): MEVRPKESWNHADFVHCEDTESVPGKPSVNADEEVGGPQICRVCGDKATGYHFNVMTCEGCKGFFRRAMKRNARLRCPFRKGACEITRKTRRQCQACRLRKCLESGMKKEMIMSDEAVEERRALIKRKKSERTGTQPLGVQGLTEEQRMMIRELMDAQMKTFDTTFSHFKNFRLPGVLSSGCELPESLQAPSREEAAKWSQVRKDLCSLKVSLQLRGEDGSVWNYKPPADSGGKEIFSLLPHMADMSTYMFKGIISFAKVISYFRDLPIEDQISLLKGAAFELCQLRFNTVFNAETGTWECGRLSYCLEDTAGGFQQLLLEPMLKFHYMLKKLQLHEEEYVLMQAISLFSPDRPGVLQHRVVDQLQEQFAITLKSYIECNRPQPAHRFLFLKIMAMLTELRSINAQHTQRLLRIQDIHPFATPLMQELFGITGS
Chain of Cellular tumor antigen p53 (Homo sapiens) (P04637 whole entry, looked up): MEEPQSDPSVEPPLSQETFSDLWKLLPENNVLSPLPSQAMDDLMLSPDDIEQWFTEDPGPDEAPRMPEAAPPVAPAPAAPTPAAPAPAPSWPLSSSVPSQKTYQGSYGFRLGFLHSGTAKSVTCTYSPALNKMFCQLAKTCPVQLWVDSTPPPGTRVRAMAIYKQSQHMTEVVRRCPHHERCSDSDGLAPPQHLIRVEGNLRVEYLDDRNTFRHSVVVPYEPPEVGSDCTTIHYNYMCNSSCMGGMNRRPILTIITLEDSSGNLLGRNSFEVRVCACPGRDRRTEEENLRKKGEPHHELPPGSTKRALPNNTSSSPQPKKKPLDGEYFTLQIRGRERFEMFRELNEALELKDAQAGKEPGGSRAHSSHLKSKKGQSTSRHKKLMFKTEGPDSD
Chain of Signal transducer and activator of transcription 3 (Homo sapiens) (P40763 whole entry, looked up, the tested form may be a part): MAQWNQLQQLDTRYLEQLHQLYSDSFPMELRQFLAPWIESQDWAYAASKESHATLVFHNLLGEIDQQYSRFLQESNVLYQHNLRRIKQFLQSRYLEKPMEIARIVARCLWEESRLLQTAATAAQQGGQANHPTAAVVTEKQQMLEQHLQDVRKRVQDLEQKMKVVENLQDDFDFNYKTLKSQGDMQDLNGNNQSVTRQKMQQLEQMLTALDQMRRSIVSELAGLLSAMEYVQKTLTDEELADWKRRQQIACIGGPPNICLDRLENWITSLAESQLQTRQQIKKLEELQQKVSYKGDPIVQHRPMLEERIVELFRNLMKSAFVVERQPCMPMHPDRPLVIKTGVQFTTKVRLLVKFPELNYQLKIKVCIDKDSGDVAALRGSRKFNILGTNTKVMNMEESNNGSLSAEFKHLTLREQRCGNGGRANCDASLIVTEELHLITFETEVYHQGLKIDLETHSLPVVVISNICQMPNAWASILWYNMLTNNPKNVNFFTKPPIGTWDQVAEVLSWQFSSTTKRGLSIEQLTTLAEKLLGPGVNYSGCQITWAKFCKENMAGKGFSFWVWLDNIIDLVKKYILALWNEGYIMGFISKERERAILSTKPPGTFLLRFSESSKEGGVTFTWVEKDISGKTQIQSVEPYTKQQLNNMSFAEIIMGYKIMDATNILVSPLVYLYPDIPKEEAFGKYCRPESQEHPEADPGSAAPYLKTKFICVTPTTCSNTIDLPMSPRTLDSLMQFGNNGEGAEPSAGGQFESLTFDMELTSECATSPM
Chain of Transcriptional activator Myb (Homo sapiens) (P10242 whole entry, looked up): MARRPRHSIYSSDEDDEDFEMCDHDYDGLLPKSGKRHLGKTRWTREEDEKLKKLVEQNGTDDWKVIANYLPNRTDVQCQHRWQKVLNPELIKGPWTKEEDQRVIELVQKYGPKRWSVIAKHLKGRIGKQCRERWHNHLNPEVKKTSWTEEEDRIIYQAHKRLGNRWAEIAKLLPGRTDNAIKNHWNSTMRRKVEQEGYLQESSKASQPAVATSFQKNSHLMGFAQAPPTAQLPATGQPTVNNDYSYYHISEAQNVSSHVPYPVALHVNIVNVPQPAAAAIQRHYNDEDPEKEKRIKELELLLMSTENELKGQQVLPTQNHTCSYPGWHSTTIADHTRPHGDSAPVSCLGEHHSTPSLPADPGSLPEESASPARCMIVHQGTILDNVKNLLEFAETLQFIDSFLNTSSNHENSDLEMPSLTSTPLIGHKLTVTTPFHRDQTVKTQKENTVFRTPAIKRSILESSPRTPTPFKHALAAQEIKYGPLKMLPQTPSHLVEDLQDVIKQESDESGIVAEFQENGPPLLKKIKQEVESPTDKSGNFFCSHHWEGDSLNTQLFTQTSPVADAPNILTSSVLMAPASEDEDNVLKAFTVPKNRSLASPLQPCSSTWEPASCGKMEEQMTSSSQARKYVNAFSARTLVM
Chain of X-box-binding protein 1 (Homo sapiens) (P17861 whole entry, looked up): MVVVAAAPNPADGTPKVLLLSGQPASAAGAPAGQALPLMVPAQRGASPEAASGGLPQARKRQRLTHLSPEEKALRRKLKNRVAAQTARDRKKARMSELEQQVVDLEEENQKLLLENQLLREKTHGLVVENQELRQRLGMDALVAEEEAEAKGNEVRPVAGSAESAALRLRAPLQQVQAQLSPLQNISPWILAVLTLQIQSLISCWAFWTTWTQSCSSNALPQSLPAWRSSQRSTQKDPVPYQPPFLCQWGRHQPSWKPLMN
Chain of Paired box protein Pax-6 (Homo sapiens) (P26367 whole entry, looked up): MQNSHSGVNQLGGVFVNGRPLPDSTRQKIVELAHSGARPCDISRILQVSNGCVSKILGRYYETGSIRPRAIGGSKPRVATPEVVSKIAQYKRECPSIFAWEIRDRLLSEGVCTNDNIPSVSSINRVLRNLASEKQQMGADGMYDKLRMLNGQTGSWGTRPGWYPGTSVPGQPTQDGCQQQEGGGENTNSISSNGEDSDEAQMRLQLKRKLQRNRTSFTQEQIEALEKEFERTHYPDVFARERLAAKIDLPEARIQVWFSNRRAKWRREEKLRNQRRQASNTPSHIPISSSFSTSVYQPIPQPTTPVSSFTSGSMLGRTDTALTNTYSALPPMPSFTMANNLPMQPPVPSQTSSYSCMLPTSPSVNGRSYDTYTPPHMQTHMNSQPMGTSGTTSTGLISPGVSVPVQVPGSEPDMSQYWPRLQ
Chain of Heat shock factor protein 1 (Homo sapiens) (Q00613 whole entry, looked up): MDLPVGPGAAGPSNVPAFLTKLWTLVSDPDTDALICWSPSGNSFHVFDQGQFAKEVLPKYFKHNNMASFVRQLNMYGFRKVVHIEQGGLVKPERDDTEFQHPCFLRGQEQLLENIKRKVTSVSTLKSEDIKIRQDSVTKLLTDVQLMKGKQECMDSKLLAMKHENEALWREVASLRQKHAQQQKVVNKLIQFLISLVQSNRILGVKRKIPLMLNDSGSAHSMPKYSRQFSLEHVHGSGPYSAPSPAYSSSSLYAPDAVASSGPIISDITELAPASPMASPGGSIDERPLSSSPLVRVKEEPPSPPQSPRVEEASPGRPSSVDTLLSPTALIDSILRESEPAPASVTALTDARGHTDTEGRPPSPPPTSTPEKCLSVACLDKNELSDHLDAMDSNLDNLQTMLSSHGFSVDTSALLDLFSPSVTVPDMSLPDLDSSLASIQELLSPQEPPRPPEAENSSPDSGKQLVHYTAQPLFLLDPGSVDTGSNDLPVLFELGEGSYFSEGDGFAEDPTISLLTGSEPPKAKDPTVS
Chain of Hypoxia-inducible factor 1-alpha (Homo sapiens) (Q16665 whole entry, looked up): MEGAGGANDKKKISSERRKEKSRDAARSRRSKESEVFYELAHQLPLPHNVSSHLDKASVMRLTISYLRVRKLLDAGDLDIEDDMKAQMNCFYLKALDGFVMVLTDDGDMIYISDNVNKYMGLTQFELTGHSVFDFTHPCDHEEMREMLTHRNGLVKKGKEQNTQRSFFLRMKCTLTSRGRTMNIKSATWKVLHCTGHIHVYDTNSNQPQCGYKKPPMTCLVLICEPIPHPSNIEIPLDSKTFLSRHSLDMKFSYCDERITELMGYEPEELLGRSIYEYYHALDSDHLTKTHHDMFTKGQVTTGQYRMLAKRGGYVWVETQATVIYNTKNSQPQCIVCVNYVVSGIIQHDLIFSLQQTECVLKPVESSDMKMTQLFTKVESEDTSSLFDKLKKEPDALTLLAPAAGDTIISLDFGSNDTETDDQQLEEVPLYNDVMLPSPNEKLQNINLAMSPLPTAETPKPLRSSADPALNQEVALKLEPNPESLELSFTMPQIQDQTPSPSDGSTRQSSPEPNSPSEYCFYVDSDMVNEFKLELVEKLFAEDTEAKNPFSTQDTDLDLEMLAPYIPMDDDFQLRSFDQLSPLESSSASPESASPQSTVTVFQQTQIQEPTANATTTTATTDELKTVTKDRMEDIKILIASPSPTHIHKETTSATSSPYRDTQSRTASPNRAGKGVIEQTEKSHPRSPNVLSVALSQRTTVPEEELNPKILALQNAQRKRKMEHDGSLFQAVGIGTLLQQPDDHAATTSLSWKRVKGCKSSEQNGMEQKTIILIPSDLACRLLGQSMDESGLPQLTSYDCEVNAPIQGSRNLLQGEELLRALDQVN
Chain of Myc proto-oncogene protein (Homo sapiens) (P01106 whole entry, looked up, the tested form may be a part): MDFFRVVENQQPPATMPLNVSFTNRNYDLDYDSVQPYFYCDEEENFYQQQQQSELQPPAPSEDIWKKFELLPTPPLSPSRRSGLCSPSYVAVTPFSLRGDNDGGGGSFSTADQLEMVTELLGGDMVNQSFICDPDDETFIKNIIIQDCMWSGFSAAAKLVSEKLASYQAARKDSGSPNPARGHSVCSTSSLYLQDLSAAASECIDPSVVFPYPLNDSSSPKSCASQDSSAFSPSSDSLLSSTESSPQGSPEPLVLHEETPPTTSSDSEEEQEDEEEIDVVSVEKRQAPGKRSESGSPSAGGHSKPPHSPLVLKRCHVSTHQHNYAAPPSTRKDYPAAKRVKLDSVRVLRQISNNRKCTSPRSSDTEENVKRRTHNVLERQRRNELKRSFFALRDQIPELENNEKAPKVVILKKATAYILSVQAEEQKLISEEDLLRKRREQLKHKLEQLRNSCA

CC(C)CC(=O)CC(C)CC(C)C (configuration not stated)
active: [15] 116 µM
not listed: [19] | [20]
inactive: all other assays above

O=C(O)/C=C\C(=O)O
not listed: [6] | [18] | [20]
inactive: all other assays above

O=[N+]([O-])c1ccccc1C(F)(F)F
active: [4] 48.9 µM
not listed: [3] | [6] | [20]
inactive: all other assays above

CCCCCCCCCCCCCCCCCC[N+](C)(C)C
active: [2] 6.61 µM | [20] 16.7 µM | [5] 43.9 µM | [6] 5.86 µM | [7] 44 µM | [9] 16.5 µM | [10] 39.2 µM | [12] 6.05 µM | [14] 41.5 µM | [15] 4.81 µM | [16] 6.14 µM | [18] 25 µM
inactive: [3] | [4] | [8] | [11] | [13] | [17] | [19]

O=C(O)/C=C/C(=O)O
not listed: [3] | [18] | [20]
inactive: all other assays above

NC(=O)c1ccc([N+](=O)[O-])cc1Cl
not listed: [3] | [15] | [20]
inactive: all other assays above

CC/C=C\CCO
not listed: [3] | [18] | [20]
inactive: all other assays above
